Structures are written as SMILES. The campaign covered roughly 2,300 compounds. About 430 (19%) were called active. The list is a sample of the results. A number with no mark means an inactive call.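 How the source made its calls: active means mean activation across triplicates above the hit threshold derived in the original primary screen (cut at about 15% in these data); inactive means the rest.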

The experiment deals with 5-hydroxytryptamine receptor 2A (Mus musculus) (UniProt P35363). As to the kind of experiment: agonist activity at mouse 5-HT2A receptor – cell-based, luminescence, CHO-K1 PathHunter, triplicate, confirmation (AID 624381). The note with it: CHO-K1 PathHunter beta-arrestin recruitment, at 7.6 µM, stronger effect = higher value, DMSO 0%, 30 µM serotonin 100%.
Chain of 5-hydroxytryptamine receptor 2A (Mus musculus) (P35363 whole entry, looked up): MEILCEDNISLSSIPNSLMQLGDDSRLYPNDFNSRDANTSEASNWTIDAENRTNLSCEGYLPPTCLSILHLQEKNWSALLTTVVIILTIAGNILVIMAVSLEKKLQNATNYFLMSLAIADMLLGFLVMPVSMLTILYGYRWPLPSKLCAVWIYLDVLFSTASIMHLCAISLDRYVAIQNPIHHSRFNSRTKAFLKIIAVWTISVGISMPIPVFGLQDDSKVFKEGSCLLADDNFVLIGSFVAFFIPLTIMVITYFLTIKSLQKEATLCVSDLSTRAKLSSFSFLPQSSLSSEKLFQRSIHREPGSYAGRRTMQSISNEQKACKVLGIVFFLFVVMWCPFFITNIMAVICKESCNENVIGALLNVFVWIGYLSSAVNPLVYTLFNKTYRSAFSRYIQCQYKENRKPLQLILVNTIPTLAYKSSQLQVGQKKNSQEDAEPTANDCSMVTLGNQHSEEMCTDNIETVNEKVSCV
`O=C(Nc1cccc2cccnc12)c1ccc2sc([C@H]3C[C@H](O)[C@@H](CO)O3)nc2c1`: the activation was 4.32%.

In the case of `CCOC(=O)c1cc(-c2ccccc2C)n(Cc2cc(C)no2)n1`, the activation is 2.4%.

On to `COc1ccc2[nH]cc(CCN3C(=O)c4ccc(C(=O)O)cc4C3=O)c2c1`, for which the activation was -1.14%.

Take `COC(=O)Cn1nc(-c2ccccc2)c2cc(Cl)ccc21`: the activation was -5.87%.

For the molecule `CCCCNc1c(-c2cccc(Sc3ccc(OC)cc3)c2)nc2ccccn12`, the activation was 5.41%.

On to `O=C(Nc1cc(=O)[nH]c2ncnn12)c1ccccc1Cl`, for which the activation is -5.17%.

In the case of `C=CCn1c(=NC(=O)c2cccs2)sc2cc(NC(C)=O)ccc21`, the activation is -1%.

On to `O=C(CNCc1cccs1)Nc1cc(S(=O)(=O)N2CCCC2)ccc1Cl`, for which the activation is 50.6% (active).

For the molecule `CO/N=C/CC(=O)c1ccc(OC)cc1`, the activation was -1.94%.

Regarding `C/C(=N\NC(=O)COc1c(C)cccc1C)c1cccs1`, the activation is -2.38%.

Take `COc1cccc(OC)c1OCCN1CCN(C(=O)c2ccco2)CC1`: the activation is 78.4% (active).

`CCCCn1c(N)c(N(CC(C)C)C(=O)CSc2ccc([N+](=O)[O-])cc2)c(=O)[nH]c1=O`: the activation was 0.81%.

As for `C=C1C(=O)OC2C1CCC(C)=CCCC1(C)OC21` (stereo unspecified), the activation is -6.24%.

As to `N#Cc1c(NC(=O)CCCl)sc2c1CCCCC2`, the activation is 0.58%.

As for `Cc1cccc(CN2CCN(C3CN(Cc4ccccc4)S(=O)(=O)C3)CC2)c1` (stereo unspecified), the activation is 8.09%.

On to `COCCN(Cc1cc2cc3c(cc2nc1Cl)OCO3)C(=O)c1cccc(C)c1`, for which the activation is 3.25%.

Consider `COC(=O)[C@@]1(Cc2ccc(F)cc2)[C@H]2c3cc(C(=O)N(C)C)n(CCc4c[nH]c5ccc(OC)cc45)c3C[C@H]2CN1C(=O)c1ccccc1`, for which the activation is 10.9%.

On to `COC(=O)[C@]12CCCCC=C1N(CCC1=CCCCC1)C(=O)[C@H](CC(=O)NCC1CCCCC1)C2`, for which the activation is -5.33%.

Consider `CCn1cc(C(=O)OCC(=O)Nc2cccc(C)c2)c(=O)c2ccc(C)nc21`, for which the activation is -1.9%.

On to `Cc1cccnc1C(NC(=O)C1CCN(Cc2ccc(Cl)c(Cl)c2)CC1)c1ccc(Cl)cc1` (stereo unspecified), for which the activation was -7.94%.

As to `O=C(Cc1ccccc1)n1nc(-c2ccccc2)nc1NCc1ccco1`, the activation was 4.58%.

As to `COC(=O)c1ccc(CSc2nnc(NC(C)C)s2)cc1`, the activation was -5.43%.

In the case of `O=C(NCc1ccco1)c1cccn2c(=O)c3c4c(sc3nc12)CCCC4`, the activation was -1.08%.

Turning to `CC(=O)c1ccc(OCC(=O)N(C)C2CCS(=O)(=O)C2)cc1` (stereo unspecified), the activation is -3.74%.

Regarding `Cc1cccc(CN2CCN(C3CN(Cc4cn(Cc5cc(C)cc(C)c5)nn4)S(=O)(=O)C3)CC2)c1` (stereo unspecified), the activation is 8.35%.

Take `COC(=O)CC(=O)N1CCN(c2ccc(Cl)c(Cl)c2)CC1`: the activation is 13.8%.

As to `O=C(OCC(=O)N1CCOCC1)c1ccc2ccccc2c1`, the activation is -4.74%.

Consider `COc1ccc(C(C)=O)cc1COC(=O)Cn1cnc2ccccc2c1=O`, for which the activation is 2.93%.

Consider `N#CCSc1nn(-c2ccc(F)cc2)c(=S)s1`, for which the activation is -4.94%.

Regarding `Oc1ccc(CN2CCN(c3ncccn3)CC2)cc1`, the activation was 101% (active).

Take `Cc1ccc(NC(=O)CCOc2ccccc2)cc1S(=O)(=O)Nc1ccccc1Cl`: the activation is 3.02%.

As for `Fc1ccc2[nH]c3c(N4CCSCC4)ncnc3c2c1`, the activation was 3.26%.

On to `CC(Nc1ccccc1)c1cccnc1` (stereo unspecified), for which the activation was -3.04%.

Consider `O=C(COC(=O)c1cc(S(=O)(=O)N2CCOCC2)ccc1F)NC1CC1`, for which the activation is -1.03%.

Regarding `COc1ccc(CNC(=O)c2ccc(NS(=O)(=O)c3ccc4[nH]c(=O)[nH]c4c3)cc2)cc1OC`, the activation was -3.98%.

Take `Cc1cc([N+](=O)[O-])ccc1NC1CCCC1`: the activation was 13.5%.

For `O=C(c1ccncc1)N1CCN(c2ccc3ccccc3n2)CC1`, the activation was 17.1% (active).

On to `CC(=O)N1c2ccc(S(=O)(=O)N3CCC(C(=O)NC4CCCCC4C)CC3)cc2CC1C` (stereo unspecified), for which the activation is -5.72%.

With `CSc1ncnc2c1ncn2CCCNCc1cccs1`, the activation was -4.72%.

For the molecule `Cc1ccccc1CSCC(=O)NC(=O)NC(C)(C)C`, the activation was -3.39%.

On to `O=S(=O)(c1ccc(OCC(O)CN2CCN(c3ccccc3Cl)CC2)cc1)N1CCOCC1` (stereo unspecified), for which the activation was 41.2% (active).

With `CC(C)c1cc(C(=O)O)on1`, the activation was 13.4%.

With `O=C1CC(c2cccc(Cl)c2)CC(O)=C1C=Nc1ccccc1` (stereo unspecified), the activation is -4.5%.

On to `CS(=O)(=O)c1ccc2nc(NC(=O)C3CCCCC3)sc2c1`, for which the activation is -0.86%.

As for `COc1ccc(/C(=N\O)c2nccc3cc(OC)c(OC)cc23)cc1OC`, the activation was -3.02%.

On to `O=C(Cc1ccsc1)N1CCN(S(=O)(=O)c2cc(C(F)(F)F)cc(C(F)(F)F)c2)CC1`, for which the activation is -3.88%.

In the case of `CC(C)Oc1ccccc1C(=O)NC(CO)C(=O)O` (stereo unspecified), the activation was 0.21%.

Take `NNc1cccc(C=Cc2ccccc2)cc1=O`: the activation was 1.74%.

As to `COc1ccccc1Nc1nnc(SC(C)C(=O)NC2CC2)s1` (stereo unspecified), the activation was -1.26%.

On to `Nc1cc(C(=O)N2CCN(c3ccccc3Cl)CC2)ccc1N1CC2CC(C1)c1cccc(=O)n1C2` (stereo unspecified), for which the activation is -1.89%.

As for `Cc1c(C(=O)NCC2CC2)sc(=O)n1Cc1cccc(F)c1`, the activation was -3.87%.

With `COc1ccc2c(Cl)c(-c3nnco3)sc2c1`, the activation is -2.25%.

With `COC(=O)c1cc(N2CCNCC2)nc2ccccc12`, the activation is 2.65%.

With `COc1ccccc1CN1CCN(Cc2cc(OC)c(OC)cc2OC)CC1`, the activation was 8.39%.

With `CSc1nsc(SCC(=O)Nc2cc(C(=O)O)ccc2C)n1`, the activation is 1.2%.

`CCCC(=O)N=c1sc2cccc(F)c2n1C`: the activation was -2.76%.

Regarding `Nc1c(N(Cc2ccco2)C(=O)c2cccc(F)c2)c(=O)[nH]c(=O)n1Cc1ccccc1`, the activation was -0.68%.

`Cc1ccc(NC(=O)CSc2nnc(COc3ccccc3C)o2)cc1`: the activation was -4.47%.

As to `Cc1cc(C(=O)OCC(=O)N2c3ccccc3NC(=O)C2(C)C)c(C)n1-c1ccccc1`, the activation was -2.45%.

As for `CC1(Cc2cccc(C#N)c2)C(=O)Nc2ccc(-c3cccc(C(F)(F)F)c3)cc21` (stereo unspecified), the activation is -0.38%.

Regarding `FC(F)(F)COc1nc(N2CCCCC2)nc(N2CCNCC2)n1`, the activation was 8.3%.

Consider `Cc1ccc(C(=O)N/C(=C/c2cccs2)C(=O)N2CCCCC2)cc1`, for which the activation is -4.44%.

Take `OCC1(Cc2ccccc2)CCN(Cc2cc3ccccc3o2)CC1`: the activation was 81.8% (active).

As to `Cc1cc(C)n(S(=O)(=O)c2cccc([N+](=O)[O-])c2)n1`, the activation is -4.03%.

As for `CCn1c(SCC(=O)N2CCCC2=O)nc2ccccc21`, the activation was -2.49%.

For `N/C(=N\S(=O)(=O)c1cc(C(F)(F)F)cc(C(F)(F)F)c1)c1cccs1`, the activation was -1.99%.

For the molecule `O=C(Nc1ccc2c(c1)[C@@H]1C[C@@H](CC(=O)N3CCCCC3)O[C@@H](CO)[C@@H]1O2)NC1CCCCC1`, the activation is -4.45%.

In the case of `CCCCC(CC)CNC(=O)CCCCn1c(=O)[nH]c2ccsc2c1=O` (stereo unspecified), the activation was -3.5%.

For the molecule `CCOc1ccc(/C(O)=C2\C(=O)C(=O)N(c3ccc(OC)cc3)C2c2ccccc2[N+](=O)[O-])cc1` (stereo unspecified), the activation was 1.71%.

For `Cn1c2c(c(=O)n(C)c1=O)C(c1ccc(O)cc1)Nc1ccccc1O2` (stereo unspecified), the activation is -3.78%.

Turning to `COc1ccc(-c2nc3cc([N+](=O)[O-])ccc3o2)cc1OC`, the activation was -2.5%.

Values taken from PubChem BioAssay AID624381 (The Scripps Research Institute Molecular Screening Center, 2012).
